From PubChem BioAssay
Calls of active or inactive are those of the source. No rule for the calls is given here.

What follows are compounds tested against Pantothenate synthetase (Mycobacterium tuberculosis (strain ATCC 25618 / H37Rv)) (UniProt P9WIL5) (assay: Recombinant Mtb pantothenate synthetase (PanC) inhibitors, coupled enzyme, confirmatory (AID 375;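 also: 0% = full reaction with vehicle and 100% = no enzyme background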)). Details: coupled enzyme assay; at 10 µM, active compounds read high.
Sequence of Pantothenate synthetase (Mycobacterium tuberculosis (strain ATCC 25618 / H37Rv)) (P9WIL5 whole entry, looked up): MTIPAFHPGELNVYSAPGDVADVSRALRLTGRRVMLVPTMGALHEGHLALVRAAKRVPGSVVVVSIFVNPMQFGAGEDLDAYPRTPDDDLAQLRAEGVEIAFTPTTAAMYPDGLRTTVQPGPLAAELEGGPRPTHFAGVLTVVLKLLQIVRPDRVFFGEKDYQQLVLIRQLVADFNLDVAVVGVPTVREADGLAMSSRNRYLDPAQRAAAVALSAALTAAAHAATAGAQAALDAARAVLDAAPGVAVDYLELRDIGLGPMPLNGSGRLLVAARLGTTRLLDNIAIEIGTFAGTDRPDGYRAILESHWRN
In the case of `O=C1C=C(NCc2ccco2)C2(CCCCC2)O1`, the inhibition is reported as 0% (inactive). In the case of `CCOC(=O)C1=C(C)NC(=O)NC1c1ccc(Br)s1` (configuration not stated), the inhibition is reported as 1% (inactive). `CCOc1ccc(C(=O)N2CCC(C(=O)c3ccc4c(c3)OCCO4)CC2)cc1` was tested, and the inhibition was 7% (inactive). `OCC#CCSc1nnc(-c2ccccc2Br)o1` was tested, and the inhibition was 0% (inactive). In the case of `CC1=C(C(=O)NCc2ccccn2)C2(CCC(C)CC2)OC1=O` (configuration not stated), the inhibition is reported as 0% (inactive). In the case of `CCOP(=O)(c1ccc(N(C)C)cc1)C(O)c1c(Cl)cccc1Cl` (configuration not stated), the inhibition is reported as 0% (inactive). In the case of `COc1cccc(OC)c1OCCNCCO`, the inhibition is reported as 2% (inactive). For `Cn1c(=O)cc(OCC(=O)NCCCN2CCN(c3cccc(Cl)c3)CC2)c2ccccc21`, the inhibition was 0% (inactive). For `Cc1ccc2c(c1)NC(=O)C(CC(=O)NC1CCCCC1C)O2` (configuration not stated), the inhibition was 11% (inactive). In the case of `CC1CCc2cc(F)cc3c(O)c(C(=O)Nc4cnccn4)c(=O)n1c23` (configuration not stated), the inhibition is reported as 0% (inactive). For `COc1cccc(-c2nc(CS(=O)(=O)CC(=O)N3CCN(c4ccccn4)CC3)c(C)o2)c1`, the inhibition was 5% (inactive). In the case of `COc1ccc(S(=O)(=O)n2nc(OC(=O)c3ccc(C)cc3)cc2N)cc1`, the inhibition is reported as 5% (inactive). With `CCOC(=O)N1CCN(S(=O)(=O)c2ccc(F)c(C(=O)Nc3cc(C)cc(C)c3)c2)CC1` the inhibition was 7% (inactive). `CCn1cc(C2=NOC(C(=O)Nc3c(C)nn(Cc4ccc(F)cc4)c3C)C2)c(C)n1` (configuration not stated) was tested, and the inhibition was 0% (inactive). For `COc1ccc(-c2nc(N3CCCC3)[nH]c(=O)c2C#N)cc1`, the inhibition was 0% (inactive). For `COc1ccccc1NC1=NC(c2ccc(Cl)cc2)N=C(N)N1` (configuration not stated), the inhibition was 0% (inactive). With `O=C(Nc1ccc(S(=O)(=O)Nc2ccc(Cl)cc2)cc1)C1CCCO1` (configuration not stated) the inhibition was 4% (inactive).
